These results are taken from PubChem BioAssay AID602449 (Sanford-Burnham Center for Chemical Genomics, 2012).

Molecules are shown by their SMILES. Hit rate of the full screen: of about 360,000 compounds, about 5,000 (1.4%) were called active. The sample holds actives, similar compounds and a random draw of the others, so the mix is not that of the screen. A number with no mark means an inactive call.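 Rule for the calls: active = inhibition of 50% or more, scaled per plate between neutral and stimulator controls; inactive = the rest.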

This test is described as follows: mitochondrial permeability transition pore inhibitors, primary screen, biochemical, isolated mouse mitochondria, absorbance (AID 602449).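 Note: 0% = DMSO wells given calcium and 100% = 1 mM EGTA wells.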 The following applies: Ca2+ swelling absorbance, 30 min, at 10 µM, stronger effect = higher value.
By inhibition is commonly meant the relative decrease from the control value, in per cent. Take `Cn1nnnc1SCC(=O)Nc1cccc(S(=O)(=O)N2CCCCC2)c1`: the inhibition is -0.1%.

Consider `CC(C)NS(=O)(=O)c1ccc(NC(=O)c2cccnc2)cc1`, for which the inhibition was -1.5%.

For `C=CCC1(CC=C)CCCN1C(=O)c1cc(COc2ccc(-n3cncn3)cc2)on1`, the inhibition was 105% (active).

Consider `COc1ccc2sc(N(CCCN(C)C)C(=O)c3ccc(S(=O)(=O)N(C)C4CCCCC4)cc3)nc2c1`, for which the inhibition was 82.5% (active).

As to `Cn1nccc1NC(=O)Nc1ccc(OC(F)(F)F)cc1`, the inhibition is 60.1% (active).

Turning to `CSc1ccc(/C=N/NC(=O)c2cccc(Cl)c2)cc1`, the inhibition was 3%.

`CC(=O)c1cccc(NC(=O)c2cc(C)nn2-c2ccccc2)c1`: the inhibition was -1.3%.

For `CCOC(=O)Cc1csc(SCC(=O)NC(C)C23CC4CC(CC(C4)C2)C3)n1` (stereo unspecified), the inhibition is -0.5%.

For `S=C(NCCc1ccccc1)NCc1ccccc1Cl`, the inhibition is 69.8% (active).

For the molecule `CC(C)C(=O)N1c2ccccc2NC2=C(C(=O)CCC2)C1c1ccc(N(C)C)cc1` (stereo unspecified), the inhibition is 0.8%.

As for `COc1ccc(CN2CCOC2=O)cc1OC`, the inhibition was 0.9%.

In the case of `Cc1sc(NC(=O)C2=COCCO2)c(C#N)c1C`, the inhibition is -0.9%.

For the molecule `COc1ccc(NC(=O)C(CC(C)C)NC(=O)C2CCC(C)CC2)cc1` (stereo unspecified), the inhibition was 0.1%.

As for `O=[N+]([O-])c1ccc(Sc2n[nH]c(-c3ccco3)n2)nc1`, the inhibition is -1.5%.

As to `COC(=O)c1ccccc1Sc1c(/C=N/OCc2ccc(Cl)cc2)c(C(F)(F)F)nn1C`, the inhibition was 2.3%.

For the molecule `O=C(Nc1cccc(-c2cccc(Cl)c2)c1)C1CCN(C2CCC2)CC1`, the inhibition was 65.4% (active).

On to `CCN(CC)S(=O)(=O)c1ccc(N(C)Cc2cccc(OC)c2OC)nc1`, for which the inhibition is 3.9%.

On to `CC1CCCCC1NCC(=O)Nc1ccccc1C(=O)Nc1ccccc1` (stereo unspecified), for which the inhibition is 1.8%.

As for `COc1cccc(N(Cc2nnc3n2CCCCC3)C(=O)Nc2ccccc2F)c1`, the inhibition is 0.7%.

Consider `COCCn1c(CN2CCC(Cc3ccccc3)CC2)nc2c1c(=O)n(C)c(=O)n2C`, for which the inhibition was 83.7% (active).

For `CCOC(=O)N1CCN(C(=O)C2CCN(c3ncnc4c3sc3cccc(F)c34)CC2)CC1`, the inhibition was 50% (active).

Regarding `CCOC(=O)C1C(=O)OC2(CCCC2)C1C(=O)OCC` (stereo unspecified), the inhibition is -1.2%.

For the molecule `COc1cc(NS(=O)(=O)c2ccc(NC(=S)NC(=O)c3ccccc3)cc2)nc(OC)n1`, the inhibition was -1.6%.

For the molecule `COc1ccc(Cl)cc1NC(=O)COC(=O)C(CC(C)C)N1C(=O)C2CC=CCC2C1=O` (stereo unspecified), the inhibition was 1.6%.

For the molecule `O=C(CN1CCN(C(=O)c2ccco2)CC1)Nc1ccc(Cl)c(C(F)(F)F)c1`, the inhibition is -0.1%.

For `OCCC1CN(Cc2ccc3nsnc3c2)CCN1C1CCCC1` (stereo unspecified), the inhibition was 2.1%.

Take `Cc1c2cnn(CC(=O)NCCCN3CC(C)CC(C)C3)c(=O)c2c(C)n1Cc1ccc(Cl)cc1` (stereo unspecified): the inhibition was -0.1%.

For the molecule `CCN(CC)S(=O)(=O)c1ccc(N(C)Cc2ccc(C(F)(F)F)cc2)nc1`, the inhibition is 94% (active).

Consider `O=C1CC(c2c(F)cccc2Cl)C(n2cncn2)C(O)=C1C1NCCc2ccccc21` (stereo unspecified), for which the inhibition is 5.6%.

As for `Cc1ccc(S(=O)(=O)NC2CCCCCC2)cc1C(N)=O`, the inhibition was 1%.

With `COC(=O)c1ccc(NC(=O)c2ccccc2NS(=O)(=O)c2ccccc2)cc1`, the inhibition was 102% (active).

With `CCc1cccc(NC(=S)N(CCN(C)C)C2CCN(C(C)C)CC2)c1`, the inhibition is -1.2%.

For `Fc1ccc2[nH]c3c(N4CCSCC4)ncnc3c2c1`, the inhibition is 80.7% (active).

With `COC(=O)c1ccc(OCC(O)CN(CCO)CC(O)Cn2ccc3ccccc32)cc1` (stereo unspecified), the inhibition is 0%.

As for `CCOC(=O)c1c(NC(=O)Cn2nc(C(F)(F)F)cc2C)sc2c1CCC2`, the inhibition was 4%.

On to `CCOC(=O)c1cc(NC(=O)c2cccnc2)ccn1`, for which the inhibition was -0.2%.

In the case of `Cc1ccc(N(CCC(=O)O)S(=O)(=O)c2cccc(C(F)(F)F)c2)cc1`, the inhibition is 1.1%.

Turning to `CC1(C)OC(=O)C2=C(C[C@@H](C3CC3)O[C@H]2CCc2cccc(Cl)c2)O1`, the inhibition is 1%.

With `Nc1ncc(CN2CCCC(C(=O)Nc3ccc(-c4ccco4)cc3)C2)cn1` (stereo unspecified), the inhibition is -0.6%.

With `O=C(CSc1ccc(C(F)(F)F)cc1[N+](=O)[O-])NCCOc1ccccc1`, the inhibition is 18%.

In the case of `CCCCN(CCCC)CCC(O)c1cc2c(Cl)cc(Cl)cc2c2cc(C(F)(F)F)ccc12` (stereo unspecified), the inhibition was 112% (active).

As for `COC(=O)c1ccc(C(=O)NC2CC(C)(C)Cc3c2cnn3-c2ccc(F)cc2)nc1` (stereo unspecified), the inhibition is -1.7%.

On to `CCOc1ccc(NC(=O)CN(C)C(=O)CSc2ccccc2)cc1OCC`, for which the inhibition is 1%.

Take `Cc1cc(C)c(NC(=O)CSc2nc3ccncc3[nH]2)c(C)c1`: the inhibition was -1.3%.

As for `O=C(NNS(=O)(=O)c1ccc(F)cc1)c1ccc([N+](=O)[O-])cc1Cl`, the inhibition was -0.9%.

For the molecule `COc1ccc(CNc2nccs2)cc1`, the inhibition was 0.7%.

Regarding `O=C(Cc1ccccc1)N1CCN(S(=O)(=O)c2ccc([N+](=O)[O-])cc2)CC1`, the inhibition was -3.8%.

As for `O=C(Cc1ccc(Cl)c(Cl)c1)Nc1ccc(SC(F)F)cc1`, the inhibition was 82% (active).

In the case of `O=C(NNC(=S)NC(=O)c1cn(-c2ccccc2)nc1-c1ccccc1)c1ccncc1`, the inhibition was 2.2%.

Take `OC(c1ccccc1)(c1ccccc1)C1CCN(CCCOc2ccccc2)CC1`: the inhibition was 4.5%.

Turning to `O=C(Nc1ccccc1)Nc1nnc(COc2ccccc2F)s1`, the inhibition is 69.5% (active).

On to `O=C(NNC(=S)NC1CCCCC1)c1ccccc1Cl`, for which the inhibition is 0.2%.

On to `O=S(=O)(Nc1ccccc1)c1ccc(NS(=O)(=O)c2cccs2)cc1`, for which the inhibition is -0.1%.

In the case of `Cc1cc2cc3n(c2nn1)N=C(Cl)CC3`, the inhibition is 0.9%.

For `Cc1ccc(C(=O)NCC(=O)NCc2cc(=O)n(C)c(=O)n2C)cc1`, the inhibition was -1.3%.

Take `COC(=O)Nc1ncc(CN2C(=O)c3ccccc3C2=O)s1`: the inhibition is -1.2%.

For the molecule `C/C(=N/NC(=S)Nc1ccccc1)c1ccc2c(c1)OCO2`, the inhibition was -0.4%.

Regarding `O=[N+]([O-])c1ccc(N/N=C/c2ccccc2)cc1`, the inhibition is 63.2% (active).

With `Cc1cc(C)c(NC(=O)c2oc3ccccc3c2COc2ccccc2)c(C)c1`, the inhibition is 1.5%.

For `Cc1cc(C)nc(NS(=O)(=O)c2ccc(N/C=C\C(=O)c3cccs3)cc2)n1`, the inhibition is -0.9%.

Turning to `CCCC1OC23CCCCC2C(C#N)(C#N)C1(C#N)C(=N)O3` (stereo unspecified), the inhibition is 0.5%.
